Whole data set: some 1,100 compounds, median “Renilla luciferase signal (cell health) relative to plate median” near 0.97, cut for the highest 2% near 1.6. Many of the other results were omitted from the sample, so the highest values are more common in it than they were.
System: HEK293T (UBE3A T485A transfected, BAR Wnt reporter)
Assay: Renilla luciferase signal (cell health) relative to plate median (fold (linear ratio)); higher = higher Renilla signal
Details: 24 h
Summary of the method: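 Using Fugene 6, HEK293T cells in white 384-well plates (4500 cells/well; DMEM, 10% FBS, 37°C, 5% CO2) were transfected with a BAR firefly luciferase Wnt reporter, TK-Renilla and an expression plasmid. After four hours, robots dosed the chemicals at 0.01–100 uM, and a Dual-Glo luciferase readout followed 24 h later. Per-plate median-centred firefly/Renilla ratios gave Wnt activity, while per-plate median-centred raw Renilla signals gave cell health. Four biological replicates were averaged.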

Row | SMILES | Renilla luciferase signal (concentration: 0.1 uM) | Renilla luciferase signal (concentration: 1 uM) | Renilla luciferase signal (concentration: 10 uM) | Renilla luciferase signal (concentration: 100 uM) | Renilla luciferase signal (concentration: 0.01 uM)
1 | CC=Cc1ccc(O)c(OC)c1 [Isoeugenol] | 0.954 | 1.01 | 0.993 | 0.945 | 
2 | O.O=C1[N-]S(=O)(=O)c2ccccc21.[Na+] [Sodium saccharin hydrate] | 1.05 | 1.15 | 1.35 | 1.71 | 
3 | O=C([O-])c1[nH]n(-c2ccc(S(=O)(=O)[O-])cc2)c(=O)c1/N=N/c1ccc(S(=O)(=O)[O-])cc1.[Na+].[Na+].[Na+] [FD&C Yellow 5] | 1.1 | 1.15 | 1.15 | 0.999 | 
4 | Nc1ncn([C@@H]2O[C@H](CO)[C@@H](O)[C@H]2O)c(=O)n1 [5-azacytidine] | 0.572 | 0.391 | 0.138 | 0.596 | 0.936
5 | Cc1ncc(CO)c(CO)c1O [Pyridoxine] | 0.951 | 0.873 | 1 | 1.14 | 
6 | CCc1cc(C2=C(C(=O)[O-])N(c3ccccc3C(F)(F)F)S(=O)(=O)c3ccccc32)cc2c1OCO2.[K+] [Fandosentan potassium salt] | 1.01 | 1.1 | 0.887 | 0.331 | 
7 | CCN(CC)C(=O)c1cccc(C)c1 | 0.897 | 0.949 | 0.847 | 1.79 | 0.895
8 | CC(C)(C)CC(C)(C)c1ccc(O)c(-n2nc3ccccc3n2)c1 [Octrizole] | 1.08 | 1.17 | 1.27 | 1.31 | 
9 | COc1cc(C(C)C)c2c(c1)S(=O)(=O)N(COc1cc(=O)n3cccc(OCCN4CCCCC4)c3n1)C2=O | 1.26 | 1.3 | 1.21 | 0.497 | 
10 | O=C(O)CCCCC(=O)O [Hexanedioic acid] | 0.851 | 0.762 | 0.865 | 1.08 | 
11 | Nc1ccc(Nc2ccccc2)cc1 [N-Phenyl-1,4-benzenediamine] | 0.905 | 0.984 | 0.71 | 0.204 | 
12 | COC(=O)CCCCC(=O)OC [Dimethyl adipate] | 0.854 | 0.917 | 0.874 | 1.11 | 
13 | C#C[C@]1(O)CC[C@H]2[C@@H]3CCC4=CC(=O)CC[C@@H]4[C@H]3CC[C@@]21C [Norethindrone] | 0.942 | 0.982 | 0.94 | 0.294 | 
14 | COc1ccc(-c2ccc(=N)n(CCCC(=O)O)n2)cc1 | 0.914 | 0.864 | 0.935 | 1.38 | 0.946
15 | Cc1ccc(C)c(O)c1 [2,5-Dimethylphenol] | 1.01 | 0.973 | 1.14 | 1.28 | 
16 | CC(C)CCCCCCOC(=O)C1CCCCC1C(=O)OCCCCCCC(C)C (stereo not drawn) [Diisononyl cyclohexane-1,2-dicarboxylate] | 0.946 | 1.13 | 1.06 | 1.38 | 
17 | CCCCN1C(=O)[C@@H]([C@H](O)C2CCCCC2)NC(=O)C12CCN(Cc1ccc(Oc3ccc(C(=O)O)cc3)cc1)CC2.Cl [Aplaviroc hydrochloride] | 0.995 | 1.01 | 1.04 | 2.23 | 
18 | C=CCc1ccc(OC)c(OC)c1 [Methyleugenol] | 0.897 | 0.832 | 0.797 | 0.924 | 
19 | O=C1OC(c2ccc(O)cc2)(c2ccc(O)cc2)c2ccccc21 [Phenolphthalein] | 1.1 | 1.09 | 1.15 | 0.0287 | 
20 | O=C(O)c1cccc(C[C@@H]2COc3ccc(OCc4nc5cc(F)ccc5s4)cc3[C@@H]2O)c1 | 1.04 | 1.05 | 1.17 | 0.94 | 

Row | SMILES | Renilla luciferase signal (concentration: 0.1 uM) | Renilla luciferase signal (concentration: 1 uM) | Renilla luciferase signal (concentration: 10 uM) | Renilla luciferase signal (concentration: 100 uM) | Renilla luciferase signal (concentration: 0.01 uM)
21 | Nc1ccc(S(=O)(=O)c2ccc(N)cc2)cc1 [Dapsone] | 1.03 | 1.07 | 1.2 | 1.03 | 
22 | c1ccc2cc3ccccc3cc2c1 [Anthracene] | 1.34 | 1.26 | 0.952 | 0.992 | 
23 | CN(C)CCOC(c1ccccc1)c1ccccc1.Cl [Diphenhydramine hydrochloride] | 0.825 | 0.842 | 0.836 | 0.491 | 
24 | CC(C(C)N1CC(=O)NC(=O)C1)N1CC(=O)NC(=O)C1 (configuration not stated) | 0.674 | 0.785 | 0.383 | 0.396 | 0.735
25 | CCNc1nc(N)nc(Cl)n1 [Deisopropylatrazine] | 0.991 | 0.951 | 0.879 | 0.243 | 0.898
26 | O=C(O)Cc1cc(I)c(Oc2cc(I)c(O)c(I)c2)c(I)c1 [Tetrac] | 1.07 | 1.06 | 1.11 | 1.28 | 
27 | O=c1ccc2ccccc2o1 [Coumarin] | 1.21 | 1.07 | 1.11 | 1.15 | 
28 | O=C(O)CC(O)(CC(=O)O)C(=O)O [Citric acid] | 0.965 | 0.981 | 1.13 | 1.46 | 
29 | CCCC(=O)O [Butanoic acid] | 1.03 | 1.11 | 1.14 | 1.73 | 
30 | Cc1ccc2oc(CN(Cc3ccccc3)C(=O)Nc3c(F)cc(F)cc3F)c(-c3ccc(Cl)cc3)c2c1 | 0.953 | 0.858 | 0.846 | 0.482 | 
31 | CN(C)CCCN(C)CCCN(C)C [2,6,10-Trimethyl-2,6,10-triazaundecane] | 0.932 | 0.811 | 0.918 | 0.932 | 
32 | Cc1cc(C=C2SC(=O)N(c3ccccc3)C2=O)c(C)n1-c1cccnc1 | 1.02 | 1.06 | 0.979 | 0.257 | 
33 | CCCCCCCC(=O)O [Octanoic acid] | 0.834 | 0.792 | 0.83 | 1.09 | 
34 | Cc1ccc(N)cc1O [5-Amino-2-methylphenol] | 1 | 1.22 | 1.28 | 1.78 | 
35 | COCCOCCOC [Bis(2-methoxyethyl) ether] | 1.08 | 1.3 | 1.34 | 1.31 | 
36 | O=C(Nc1ccc(Cl)cc1)Nc1ccc(Cl)c(Cl)c1 [Triclocarban] | 1 | 0.895 | 0.408 | 0.021 | 
37 | O=C(O)c1cc(/N=N/c2ccc(S(=O)(=O)Nc3ccccn3)cc2)ccc1O [Sulfasalazine] | 0.788 | 0.885 | 0.691 | 0.277 | 
38 | CN(Cc1cnc2nc(N)nc(N)c2n1)c1ccc(C(=O)N[C@@H](CCC(=O)O)C(=O)O)cc1 [Methotrexate] | 0.13 | 0.0382 | 0.0865 | 0.087 | 
39 | CCOC(=O)COc1cc(-n2ncc(C(F)(F)F)c(C)c2=O)c(F)cc1Cl [Flufenpyr-ethyl] | 0.957 | 1.07 | 1.03 | 1.51 | 1.2
40 | COC(=O)c1ccccc1O [Methyl salicylate] | 1.22 | 1.13 | 1.23 | 0.53 | 

Row | SMILES | Renilla luciferase signal (concentration: 0.1 uM) | Renilla luciferase signal (concentration: 1 uM) | Renilla luciferase signal (concentration: 10 uM) | Renilla luciferase signal (concentration: 100 uM) | Renilla luciferase signal (concentration: 0.01 uM)
41 | CN(C)[C@@H]1C(O)=C(C(N)=O)C(=O)[C@@]2(O)C(O)=C3C(=O)c4c(O)cccc4[C@@](C)(O)[C@H]3[C@H](O)[C@@H]12.Cl [Oxytetracycline hydrochloride] | 0.959 | 1.35 | 2.28 | 0.903 | 
42 | N[C@@H](Cc1cc(I)c(Oc2ccc(O)c(I)c2)c(I)c1)C(=O)O [3,5,3'-Triiodothyronine] | 0.904 | 1.24 | 2.47 | 2.22 | 
43 | CCN(CC)C(=O)c1cc(S(=O)(=O)Cc2ccccc2)c(N2CCC(c3ccccc3)CC2)cc1N(CC)CCN(C)C.O=C(O)C(F)(F)F [HMR1171 trifluoroacetate (1:1)] | 0.802 | 0.767 | 0.648 | 0.249 | 
44 | CC(=O)O[C@]1(C(C)=O)CC[C@H]2[C@@H]3C=C(Cl)C4=CC(=O)[C@@H]5C[C@@H]5[C@]4(C)[C@H]3CC[C@@]21C [Cyproterone acetate] | 1.06 | 0.965 | 0.849 | 0.603 | 
45 | CCCCCOC(=O)COc1cc(N2C(=O)C3=C(CCCC3)C2=O)c(F)cc1Cl [Flumiclorac-pentyl] | 0.9 | 1.01 | 0.974 | 1.62 | 0.938
46 | CCCCCCCCC(=O)O [Nonanoic acid] | 0.743 | 0.854 | 0.901 | 0.975 | 
47 | NC(=O)N(O)[C@@H]1C=C[C@H](Oc2cccc(Oc3ccc(F)cc3)c2)C1 | 1.08 | 0.968 | 1.14 | 0.801 | 
48 | CCCCCCCCCCCCN1CCCC1=O [1-Dodecyl-2-pyrrolidinone] | 0.846 | 0.856 | 0.929 | 0.883 | 
49 | CC[C@H]1CC[C@H](NCc2cc3c(cc2OC)[C@H]2C[C@H]2C(=O)N3C)[C@H](c2ccccc2)N1 | 0.925 | 0.69 | 0.042 | 0.0275 | 
50 | CCCCC(CC)CO (stereo not drawn) [2-Ethyl-1-hexanol] | 0.758 | 0.775 | 0.504 | 1.25 | 
51 | OCC(CO)(CO)CO [Pentaerythritol] | 0.898 | 1.02 | 1.08 | 2.01 | 
52 | O=C(O)c1cn(C2CC2)c2cc(N3CCNCC3)c(F)cc2c1=O [Ciprofloxacin] | 0.893 | 1.01 | 0.9 | 0.336 | 1.06
53 | Fc1ccccc1[C@@H](F)CO[C@H]1CC[C@H](Nc2[nH]cnc3nncc2-3)CC1 | 1.06 | 1.09 | 0.996 | 0.148 | 
54 | C#CCOC(=O)[C@@H](C)Oc1ccc(Oc2ncc(Cl)cc2F)cc1 [Clodinafop-propargyl] | 1.11 | 1.04 | 1.01 | 0.269 | 0.926
55 | c1ccc2c(c1)ccc1ccccc12 [Phenanthrene] | 0.817 | 0.792 | 0.858 | 0.898 | 
56 | CCCC(CCC)C(=O)O [Valproic acid] | 0.847 | 0.87 | 0.883 | 1.56 | 0.788
57 | O=C(O)c1cccc(C(=O)O)c1 [1,3-Benzenedicarboxylic acid] | 1.04 | 1.04 | 1.06 | 1.35 | 
58 | CCN(CC)CCOc1ccc(C(=C(Cl)c2ccccc2)c2ccccc2)cc1.O=C(O)CC(O)(CC(=O)O)C(=O)O [Clomiphene citrate (1:1)] | 0.837 | 0.85 | 0.818 | 1.02 | 

— the supplement of paper PMC9254222
